The panel holds about 79,000 compounds, 15% with a hit somewhere; the sample as a whole holds those more often. Values without a mark were called inactive. Active and inactive are the calls of the source. Cut-off read from the data, not from the text of the source: active = growth inhibition above about 70%; inactive = the rest.

Assay [1] can be described thus: NCI Yeast Anticancer Drug Screen. Data for the rad50 strain (AID 155).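 Note: 0% = growth of vehicle-only cultures of the same strain.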 The note with it: S. cerevisiae rad50 strain growth inhibition; at 50.0 µM; active compounds read high. Put shortly: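 Cells are treated with compound, grown, and their growth is then scored against vehicle-only cultures of the same repair-deficient yeast strain.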
Assay [2] is described as follows: NCI Yeast Anticancer Drug Screen. Data for the mec2-1 strain (AID 157). Conditions: S. cerevisiae mec2-1 strain, at 50.0 µM, active compounds read high. Put shortly: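 Compounds were applied to mec2-1 yeast cells. Their growth was then compared with that of vehicle-treated cultures to give growth inhibition.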
A short description of assay [3]: NCI Yeast Anticancer Drug Screen. Data for the sgs1 mgt1 strain (AID 161).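 Note: 0% = growth of cultures given vehicle only.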 Conditions: S. cerevisiae sgs1 mgt1 strain, at 50.0 µM, active compounds read high. In short, it runs like this: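 Yeast cells carrying a defined DNA-repair defect were exposed to test compounds. Growth inhibition was measured relative to vehicle-treated controls.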
Assay [4] can be described thus: NCI Yeast Anticancer Drug Screen. Data for the cln2 rad14 strain (AID 165).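 Note: 0% = growth equal to vehicle treated cultures.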 The note with it: S. cerevisiae cln2 rad14 strain, at 50.0 µM, active compounds read high. In short, it runs like this: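 Strain: cln2 rad14 yeast, altered in cell cycle control and DNA damage repair. Read-out: growth inhibition vs vehicle.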
Assay [5] in a line: NCI Yeast Anticancer Drug Screen. Data for the bub3 strain (AID 167). The note with it: S. cerevisiae bub3 mutant strain, at 50.0 µM, active compounds read high. Put shortly:
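Part of a panel of yeast mutants defective in DNA damage repair or cell cycle regulation. Each strain is grown with compound, and inhibition is calculated relative to solvent-treated cultures.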

A short description of assay [6]: NCI Yeast Anticancer Drug Screen. Data for the mlh1 rad18 strain (AID 175). Conditions: S. cerevisiae mlh1 rad18 strain growth inhibition; at 50.0 µM; active compounds read high. Put shortly: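 A repair-deficient yeast strain is exposed to test compound, and growth is scored relative to vehicle-treated controls.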

Regarding `CCCOC(=O)c1cc(C(=CCC[C@H]2CC[C@@]3(C)[C@@H](CC[C@@H]4[C@@H]3CC[C@]3(C)[C@@H](C(C)CCCC(C)C)CC[C@@H]43)C2)c2cc(Cl)c(O)c(C(=O)OCCC)c2)cc(Cl)c1O` (some centres not stated), the growth inhibition was 8.7% in assay [1]; -9.05% in assay [2]; -0.55% in assay [3]; 5.65% in assay [4]; -4.05% in assay [5]; -45% in assay [6].

As for `Cc1c(N(C)C)ccc2c(=O)c3cccc(CC(=O)O)c3oc12`, the growth inhibition in assay [1] was 20%; in assay [2] it was 21.7%; in assay [3], -5.35%; in assay [4], 8.6%; in assay [5] it was -16.1%; in assay [6], -5.05%.

Consider `c1cc2c3c(c1)CCC3CCC2` (configuration not stated), for which the growth inhibition in assay [1] is -50.1%; in assay [2], -48%; in assay [3], -50.9%; in assay [4], 12.8%; in assay [5], -35%; in assay [6] it was -4.85%.

`NC(=O)CC(Nc1ncc2c(n1)-c1ccccc1OC2)C(=O)O` (configuration not stated): the growth inhibition in assay [1] is 37.6%; in assay [2], -16.4%; in assay [3], -10.5%; in assay [4] it was 9.95%; in assay [5] it was -45.8%; in assay [6] it was -53.8%.

On to `CCCCCCCCCCCCCCCCCC(=O)N/N=C/c1ccccc1OC`, for which the growth inhibition in assay [1] was 7.05%; in assay [2] it was 11.9%; in assay [3], 9.25%; in assay [4], -1.6%; in assay [5], -2.05%; in assay [6], 28.1%.

Consider `O=C(Oc1c(Br)cc(Br)cc1C(=O)Oc1ccccc1)C(=O)Oc1c(Br)cc(Br)cc1C(=O)Oc1ccccc1`, for which the growth inhibition in assay [1] is 52.7%; in assay [2] it was 23.9%; in assay [3] it was 19.9%; in assay [4], 28.8%; in assay [5], 51.2%; in assay [6] it was 32.6%.

For `CCOC(=O)C(C#N)=C1c2ccccc2Oc2ccccc21`, the growth inhibition in assay [1] was -3.7%; in assay [2], 0.9%; in assay [3], -2%; in assay [4], -46%; in assay [5], 6.95%; in assay [6], -1.15%.

On to `CC(=O)NC1(C)C(=O)N=C(N)N=C1N` (configuration not stated), for which the growth inhibition in assay [1] is 11.2%; in assay [2], 4.3%; in assay [3], 11.1%; in assay [4], -29.8%; in assay [5] it was -4.9%; in assay [6], 8.8%.

On to `CCOC(=O)N1c2ccccc2SC1C#N` (configuration not stated), for which the growth inhibition in assay [1] was 63.1%; in assay [2] it was 40.1%; in assay [3], 37.4%; in assay [4], 1.85%; in assay [5], 25.1%; in assay [6] it was 27.4%.

In the case of `CC12CCC(C(S(=O)(=O)O)C1=O)C2(C)C` (configuration not stated) (tested in a mixture with another compound), the growth inhibition in assay [1] is -1.2%; in assay [2] it was -15.1%; in assay [3], -6.7%; in assay [4] it was -5.7%; in assay [5], -0.6%; in assay [6] it was 0.55%.

For the molecule `CCOCC(=O)NC1Cc2cc(OC)c(OC)cc2C1O` (configuration not stated), the growth inhibition in assay [1] is -29.8%; in assay [2], -6.2%; in assay [3] it was 0.1%; in assay [4], -17.1%; in assay [5], 2.15%; in assay [6], 15.6%.

Regarding `CC12CCC/C(=N\NC(N)=S)C1C(=O)NC(=O)C2` (configuration not stated), the growth inhibition in assay [1] is -6.8%; in assay [2], 2.65%; in assay [3] it was -2.6%; in assay [4], 33%; in assay [5], 12.4%; in assay [6] it was 7.15%.

Regarding `CC/C=C(\C)C(C#N)(CCC)C(=O)OCC` (configuration not stated), the growth inhibition was -1.8% in assay [1]; -34.1% in assay [2]; -20.9% in assay [3]; -0.75% in assay [4]; -25.6% in assay [5]; -31.7% in assay [6].

With `COc1ccc(CN)cc1`, the growth inhibition in assay [1] is -0.7%; in assay [2], -9.6%; in assay [3], -15.2%; in assay [4], 2.75%; in assay [5], 6.85%; in assay [6], -2.6%.

Regarding `Cc1ccc(S(=O)(=O)NC(CC(C)C)C(=O)O)cc1` (configuration not stated), the growth inhibition is 6.65% in assay [1]; -10.6% in assay [2]; -4.55% in assay [3]; -34.2% in assay [4]; 1.3% in assay [5]; 0.45% in assay [6].

Turning to `Cc1cc(NS(=O)(=O)c2ccc(NC(=O)c3cccn4c(=O)c5ccccc5nc34)cc2)no1`, the growth inhibition is -24.6% in assay [1]; 3.7% in assay [2]; -44% in assay [3]; 0.8% in assay [4]; -14.7% in assay [5]; -8.8% in assay [6].

As to `CC(=O)N(C)C1=C(Sc2ccc([N+](=O)[O-])cc2)C(=O)c2ccccc2C1=O`, the growth inhibition in assay [1] was 97% (active); in assay [2], 99.5% (active); in assay [3], 97.5% (active); in assay [4] it was 99% (active); in assay [5] it was 99.1% (active); in assay [6] it was 98.9% (active).

For `CCOC(=O)C(NC(N)=O)C(=O)OCC`, the growth inhibition in assay [1] is -1.05%; in assay [2], 15%; in assay [3], 0.95%; in assay [4], -34.7%; in assay [5], 21.9%; in assay [6] it was 4.7%.

Take `CCNC(CC(N)=O)C(=O)O` (configuration not stated): the growth inhibition in assay [1] is -22.1%; in assay [2], -3.75%; in assay [3] it was 0.15%; in assay [4], -4.05%; in assay [5], -26.4%; in assay [6], -11.6%.

Consider `NC(=S)N/C=C\c1nc2ccccc2[nH]c1=O`, for which the growth inhibition is -34.4% in assay [1]; -18.6% in assay [2]; -39.1% in assay [3]; -21.8% in assay [4]; -12.1% in assay [5]; -15.4% in assay [6].

As to `CCOC(=O)C(C)C1CCCc2c(C)ccc(C)c21` (configuration not stated), the growth inhibition in assay [1] is -8.25%; in assay [2], 9.6%; in assay [3], 1.25%; in assay [4], -1.8%; in assay [5], 8.5%; in assay [6] it was 2.7%.

Consider `CC(=O)OC1[C@@H](OC(C)=O)[C@H](OC(C)=O)C2(CO2)[C@H](OC(C)=O)[C@H]1OC(C)=O` (some centres not stated), for which the growth inhibition in assay [1] is -7.05%; in assay [2], -4.45%; in assay [3], -6.4%; in assay [4], -29.6%; in assay [5], -0.15%; in assay [6], 12.8%.

In the case of `CC1C2CC(C3(C)OCCO3)CCC2(C)CCC12OCCO2` (configuration not stated), the growth inhibition is 1.65% in assay [1]; 16.9% in assay [2]; 3.15% in assay [3]; 11.5% in assay [4]; 2.9% in assay [5]; 5.4% in assay [6].

Regarding `CC(C)C1CC[C@H](C)C[C@@H]1OC(=O)C(C(=O)O[C@H]1C[C@@H](C)CCC1C(C)C)C(O)[C@@H]1OC(C)(C)O[C@H]1C1COC(C)(C)O1` (some centres not stated), the growth inhibition is 73.8% (active) in assay [1]; 90.8% (active) in assay [2]; 91.9% (active) in assay [3]; 44.7% in assay [4]; 90.8% (active) in assay [5]; 56.9% in assay [6].

With `C=Cc1ccc(OC2OC(CO)C(OC3OC(CO)C(O)C(O)C3O)C(O)C2O)cc1` (configuration not stated), the growth inhibition is 14.7% in assay [1]; -18.9% in assay [2]; -1.1% in assay [3]; -58.9% in assay [4]; -0.35% in assay [5]; -2.8% in assay [6].

In the case of `COC1OC(COS(C)(=O)=O)C(OS(C)(=O)=O)C(OC(=O)c2ccccc2)C1OS(C)(=O)=O` (configuration not stated), the growth inhibition was -6.25% in assay [1]; 8% in assay [2]; -9.6% in assay [3]; 1.15% in assay [4]; -0.85% in assay [5]; 20.6% in assay [6].

Consider `CC(C)/C=C1\CCC(CN(C)C)C1=O` (configuration not stated), for which the growth inhibition in assay [1] is 30.4%; in assay [2], 56.1%; in assay [3], 68.8%; in assay [4], 31.4%; in assay [5] it was 75% (active); in assay [6], 85.8% (active).

Take `CCOC(=O)C1C(=O)C(=O)N(C)C1c1ccccc1` (configuration not stated): the growth inhibition is -2.6% in assay [1]; 16.3% in assay [2]; 8.1% in assay [3]; -49.9% in assay [4]; 2.7% in assay [5]; 8.55% in assay [6].

Consider `Cc1cccc(C)c1NC=O`, for which the growth inhibition was 4.7% in assay [1]; -2.35% in assay [2]; -3.3% in assay [3]; 1.45% in assay [4]; -9.8% in assay [5]; 8.9% in assay [6].

On to `CSc1n[nH]c(NC(=O)c2ccccc2Cl)n1`, for which the growth inhibition in assay [1] was -0.9%; in assay [2] it was 0.45%; in assay [3], 1.5%; in assay [4] it was -33.2%; in assay [5], -3.1%; in assay [6], 7.95%.

On to `C1=C2CCc3ccc(o3)CCC(=C1)O2`, for which the growth inhibition was 7.55% in assay [1]; 14.8% in assay [2]; 10.2% in assay [3]; -23.7% in assay [4]; -0.05% in assay [5]; 1.35% in assay [6].

`CCc1ccc(/C(C#N)=C/c2ccc(N(C)CCC#N)cc2)cc1`: the growth inhibition in assay [1] was 10.8%; in assay [2], 2.8%; in assay [3], 18.8%; in assay [4] it was 5%; in assay [5], 16.9%; in assay [6], -23.9%.

`CSC(N)=NC1CCCCC1`: the growth inhibition in assay [1] was -7.35%; in assay [2], 0.1%; in assay [3], -6.05%; in assay [4], -30.4%; in assay [5], 35.9%; in assay [6], 6.15%.

As for `COc1ccc(CN2CCCN(Cc3ccc(OC)cc3)C2c2ccc([N+](=O)[O-])cc2)cc1`, the growth inhibition in assay [1] is -0.3%; in assay [2] it was 14.8%; in assay [3], 12.8%; in assay [4] it was -18.7%; in assay [5], 32.9%; in assay [6], -16.6%.

Consider `COC(=O)C(C)c1cccc2ccc3ccccc3c12` (configuration not stated), for which the growth inhibition in assay [1] is 16.3%; in assay [2] it was -11.7%; in assay [3], 16.2%; in assay [4] it was 9.55%; in assay [5] it was 15.2%; in assay [6], 23.4%.

On to `COc1cc(C2NC(=O)C(C)(C)O2)cc(OC)c1OC` (configuration not stated), for which the growth inhibition in assay [1] was -2.05%; in assay [2], -9.85%; in assay [3], -8.75%; in assay [4], -17.8%; in assay [5], 4.8%; in assay [6] it was -37%.

As to `Cn1cc(C2NC(=O)c3ccccc3N2)c2ccccc21` (configuration not stated), the growth inhibition in assay [1] was -25.1%; in assay [2], -15.7%; in assay [3] it was -7.1%; in assay [4], 12%; in assay [5], -15%; in assay [6] it was -11.7%.
